Results from PubChem BioAssay (NCI).
Compounds without any hit were thinned out: in the full panel of roughly 79,000, 15% have a hit. Unmarked numbers belong to inactive results. Activity calls are given as the source filed them. Rule as the data show it: active = growth inhibition above about 70%; inactive = the rest.

Tests used:
[1] = NCI Yeast Anticancer Drug Screen. Data for the rad50 strain (AID 155);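 also: 0% = growth of vehicle-only cultures of the same strain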; conditions: S. cerevisiae rad50 strain growth inhibition; at 50.0 µM; hits give high values
In short: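 Genetically altered yeast (DNA repair pathway); compound treatment; growth inhibition vs vehicle ctrl.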

[2] = NCI Yeast Anticancer Drug Screen. Data for the mec2-1 strain (AID 157); conditions: S. cerevisiae mec2-1 strain, at 50.0 µM, hits give high values
In short: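 Strain: mec2-1 (DNA repair/cell cycle alteration). Compound exposure, then growth measured; inhibition expressed relative to vehicle.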

[3] = NCI Yeast Anticancer Drug Screen. Data for the sgs1 mgt1 strain (AID 161);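 also: 0% = growth of cultures given vehicle only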; conditions: S. cerevisiae sgs1 mgt1 strain, at 50.0 µM, hits give high values
In short: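 Inhibition of yeast growth, normalised to vehicle-treated controls, is reported for a strain bearing genetic alterations in DNA damage repair.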

[4] = NCI Yeast Anticancer Drug Screen. Data for the cln2 rad14 strain (AID 165);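 also: 0% = growth equal to vehicle treated cultures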; conditions: S. cerevisiae cln2 rad14 strain, at 50.0 µM, hits give high values
In short: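 Compounds are applied to the cln2 rad14 yeast strain, and growth is then compared with that of vehicle-treated cultures to give inhibition.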

[5] = NCI Yeast Anticancer Drug Screen. Data for the bub3 strain (AID 167); conditions: S. cerevisiae bub3 mutant strain, at 50.0 µM, hits give high values
In short: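 Yeast carrying a defined mutation is treated with each compound, and growth is compared with that of vehicle-exposed cells to give inhibition.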

[6] = NCI Yeast Anticancer Drug Screen. Data for the mlh1 rad18 strain (AID 175); conditions: S. cerevisiae mlh1 rad18 strain growth inhibition; at 50.0 µM; hits give high values
In short: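 Read-out is yeast growth inhibition, calculated against vehicle-only controls. The compound was applied to a strain engineered with DNA damage repair alterations.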

| SMILES | growth inhibition [1] [%] | growth inhibition [2] [%] | growth inhibition [3] | growth inhibition [4] [%] | growth inhibition [5] | growth inhibition [6] |
| --- | --- | --- | --- | --- | --- | --- |
| Cn1cnc2c(Cl)ncnc21 | 12.9 | 34.5 | -20.9% | -18.4 | -0.55% | 5.65% |
| CCC(OC(=O)Nc1ccc(S(=O)(=O)NC2CCCCC2)cc1)c1ccco1 (stereo not given) | 26.9 | 3.65 | 26.8% | 10.8 | 5.65% | 4.15% |
| O=C(OC(CN1CCCCC1)CN1CCCc2ccccc21)C(O)C(O)C(O)(CO)C(=O)OC(CN1CCCCC1)CN1CCCc2ccccc21 (stereo not given) | 15.4 | 7.05 | 43.8% | 1.8 | 7.95% | 41.1% |
| N#C/C(=C\c1cccc(N)c1)c1ccccc1 | 45.4 | 57.9 | 73.7% (active) | 30.1 | 88% (active) | 80% (active) |
| COC1=NN2C(OC)(c3ccccc3)c3c(-c4ccccc4)sc(-c4ccccc4)c3C2(c2ccccc2)S1 (stereo not given) | 29.4 | 2.1 | 5.15% | 37.6 | 1.9% | 5.5% |
| O=C(NO)Nc1ccc(Cl)cc1 | 12.2 | 8.7 | 2.95% | -2.15 | -9.2% | 1.65% |
| O=C(/C=C/c1ccco1)CCN1CCOCC1 | 8.15 | -4.6 | 24.8% | -44.1 | -7.25% | 13.8% |
| CNc1c(F)cc(N=Nc2ccccc2)cc1F | 14.7 | -8.2 | 30% | -20.7 | -4% | 10.1% |
| NC(=O)/C=C/c1ccc([N+](=O)[O-])cc1 | 33 | -6.85 | -9% | -74 | 4.6% | -3.4% |
| Cc1c(COC(=O)NC(C)C)c(COC(=O)NC(C)C)c(-c2ccccc2)n1-c1ccccc1 | -16 | -1.95 | 13.8% | -8.1 | -14.1% | 64.2% |
| O=C1c2ccccc2C(=O)c2c(O)c(Cc3ccccc3)cc(O)c21 | 4.75 | 11.9 | 2.2% | 14.5 | 10.2% | 4% |
| C[N+]1(C)CCC(c2ccccc2)(c2ccccc2)C(O)C1 (stereo not given) | -8.85 | 40.7 | 0% | -0.2 | -8.5% | 1.5% |
| CN(C)c1ccc(C=O)cc1[N+](=O)[O-] | 2.75 | 6.25 | -10.8% | -31.8 | -6.9% | -5.9% |
| COC(=O)c1ccccc1NC(=O)N(c1ccccc1)c1ccccc1 | 1.35 | -3.45 | 14.4% | -12.2 | 17.8% | -1.55% |
| Cc1cc(=O)[nH]c2cc(O)c(C(=O)O)cc12 | -2.95 | 3.7 | -0.3% | -54.5 | 1.6% | -8.15% |
| CN1CCC2(CC1)C(=O)N(N1CCCCCC1)C(=O)N2c1ccccc1 | 26.2 | 4.85 | -0.95% | 4.5 | 4% | 15.5% |
| COc1ccc(C(C#N)NNc2nc(C)cc(=O)[nH]2)cc1OC (stereo not given) | -60.1 | -47.5 | -43.2% | -19.6 | -30.9% | -47% |
| O=C1C=C(C2=CC(=O)C(=O)c3ccccc32)c2ccccc2C1=O | 27.5 | 9.45 | 6.55% | -5 | 53.1% | 35.2% |
| C/C(CCC(=O)O)=N\NC(=O)COc1ccc(Cl)cc1Cl | 31.4 | -0.15 | 18.6% | 12.1 | 14.8% | 13.8% |
| CCC1(c2ccccc2)NC(=O)N(N)C1=O (stereo not given) | 0.4 | 28.5 | -8.8% | 9.05 | -0.75% | 1.85% |

| SMILES | growth inhibition [1] [%] | growth inhibition [2] [%] | growth inhibition [3] | growth inhibition [4] [%] | growth inhibition [5] | growth inhibition [6] |
| --- | --- | --- | --- | --- | --- | --- |
| COC(=O)/C(C#N)=C(C)/C=C/c1ccc(OC)cc1 | 22.6 | 14 | 8% | -15.6 | 18.6% | 22.2% |
| Oc1ccc(O)c2c1CC=CC2 | 12.2 | 22.6 | 27.9% | 13 | 18.3% | 16.4% |
| NC(=S)Nc1c(Cl)cc(Cl)cc1Cl | 44 | -8.9 | 33.4% | 8.6 | 17.3% | 12.3% |
| C#CCOC(=O)c1ccc(C(=O)OCC#C)cc1 | 11.9 | -17.3 | -9.3% | 8.35 | 3.15% | -20.7% |
| CSc1nc(Cl)nc2c1nc(SC)n2-c1ccccc1 | -8.4 | 7.95 | -0.45% | -8.95 | 16.5% | -15% |
| CN(C)c1ccc(S(=O)(=O)c2ccc3nc(N)nc(N)c3c2)cc1 | 29.2 | 16.2 | 5.45% | -26.5 | -5.9% | 3.85% |
| S=c1[nH]c2ccccc2nc1NCc1ccccc1 | -1.55 | 2.75 | 2.15% | -19.8 | 10.1% | 2.3% |
| CCc1cccc(CC)c1NC1=CC(=O)C(=O)c2ccccc21 | 22.4 | 11.4 | 10% | 18.8 | 34.2% | 18.2% |
| COc1ccc(N=Nc2c(C)c(C#N)c(=S)n(C3OC(CO)C(O)C(O)C3O)c2C)cc1 (stereo not given) | 16.1 | 14.1 | 46.6% | 7.9 | 28.1% | 21.7% |
| Cc1ccc(/C=C2\CCCC(C(NO)c3ccc(C)cc3)C2=NO)cc1 (stereo not given) | -10.9 | -20.2 | 3.1% | 1.2 | -6.6% | -9.25% |
| O=C(Nc1cc([N+](=O)[O-])cc2c1[nH]c(=O)c1ccccc12)C(F)(F)F | 26.2 | -2.8 | 10.8% | -41.2 | -7.4% | -0.25% |
| COc1ccc(-n2cnc3[nH]ncc3c2=O)cc1 | 1.7 | 0.75 | 0.05% | -0.85 | 12.3% | -2.95% |
| OC1(c2ccccc2)c2ccccc2NC2=NCCN21 (stereo not given) | -14.7 | -12.4 | -10.7% | -10.5 | -45.9% | -16.9% |
| CCOC(=O)/C(C#N)=C/c1ccc([N+](=O)[O-])cc1 | 19.2 | -2.75 | 14.5% | -5.6 | 0.35% | 8.4% |
| S=C1NC(c2ccccc2)Nc2ccccc21 (stereo not given) | 6.5 | 15.9 | -5.5% | -40.3 | -12.9% | 3.75% |
| COC(=O)N1N=C(c2ccccc2)C(C(=O)OC)(C(=O)OC)c2ccccc21 | 45.7 | 11.9 | 24.6% | 16.6 | 20.2% | 36.8% |
| CNc1cccc2c1C(=O)c1ccccc1C2=O | 0.55 | -9.95 | 19.4% | 1.35 | 3.85% | 17.9% |
| Cc1ccc(S(=O)(=O)OC2C(C)OCOC3COCOC32)cc1 (stereo not given) | -6.3 | -6.45 | 5.4% | -13.7 | 2.65% | -9.85% |
| CN(/N=C/c1ccccn1)C1=NCCCCN1 | -33.5 | 3.15 | -23.1% | 22.2 | 8.9% | -8.65% |
| Nc1nc(Sc2ccc([N+](=O)[O-])c3nonc23)c2ncn(C3OC(CO)C(O)C3O)c2n1 (stereo not given) | -0.7 | -11.3 | 3% | 26.6 | -6.3% | 11.9% |
